WRN helicase inh = blocks human WRN helicase. AID 651768. Q14191. hit rate 0.46% among 360,000. WRN helicase unwinding, fluorescent forked duplex, kinetic. Potency, µM (highest dose often 114 µM), for the others: top-dose activity change, negative = inhibition, actives largely listed as inhibitors; further: on the % scale 0 is the no-effect control and ±100 the full control effect; nearly all actives have a fitted effect of over 55% in size
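Kinetic red-fluorescence monitoring (525/598 nm) tracks WRN helicase activity after 100 nM fluorophore-quencher forked duplex and 2 mM ATP are added to 20 nM enzyme pretreated 15 min at room temperature with compound.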
POLK inh = DNA polymerase kappa (human) inhibition; Q9UBT6; purified Pol kappa, fluorescent DNA synthesis assay, 10 min; Potency, µM (top dose mostly 107 µM), without a hit: at the top dose activity, negative = inhibition, actives largely listed as inhibitors; hit rate 0.53% among 400,000; AID 588579; further: on the % scale 0 is the no-effect control and ±100 the full control effect
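Kinetic fluorescence screen: compound preincubated 15 min RT with 10 nM enzyme; 50 nM substrate (final) initiates; reads at 0/10 min.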
POLH inh = DNA polymerase eta (human) inhibition; Potency, µM (highest dose often 114 µM), without a hit: top-dose activity change, negative = inhibition, most hits filed as inhibitors; Q9Y253; AID 588591; recombinant Pol eta, fluorescent DNA replication assay; hit rate 1.2% among 390,000; further: on the % scale 0 is the no-effect control and ±100 the full control effect
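Fluorescent replication assay: 50 nM final substrate added after a 15 min room-temperature compound preincubation with 10 nM enzyme. Signal taken at 0 min and again at 10 min.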
Pol beta inh = blocks human DNA polymerase beta activity; Pol beta primer extension/strand displacement, fluorescence kinetic; hit rate 1.3% among 340,000; P06746; AID 485314; Potency, µM (top dose mostly 114 µM), inactives show at the highest dose activity change, negative = inhibition, hits mostly inhibitors; further: on the % scale 0 is the no-effect control and ±100 the full control effect
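Reaction started by 50 nM substrate onto compound-treated Pol beta (10 nM, 15 min preincubation, room temperature); plates read at 0 min and 10 min. Normalized concentration-effect data fitted by four-parameter Hill equation.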
POLI inh = blocks human DNA polymerase iota activity | Q9UNA4 | Potency, µM (doses to about 115 µM), inactives show at the top dose activity, negative = inhibition, most hits filed as inhibitors | Pol iota fluorescent replication assay, 10 min | hit rate 1% among 390,000 | AID 588590
Target sequence (Q9UNA4 whole entry, looked up): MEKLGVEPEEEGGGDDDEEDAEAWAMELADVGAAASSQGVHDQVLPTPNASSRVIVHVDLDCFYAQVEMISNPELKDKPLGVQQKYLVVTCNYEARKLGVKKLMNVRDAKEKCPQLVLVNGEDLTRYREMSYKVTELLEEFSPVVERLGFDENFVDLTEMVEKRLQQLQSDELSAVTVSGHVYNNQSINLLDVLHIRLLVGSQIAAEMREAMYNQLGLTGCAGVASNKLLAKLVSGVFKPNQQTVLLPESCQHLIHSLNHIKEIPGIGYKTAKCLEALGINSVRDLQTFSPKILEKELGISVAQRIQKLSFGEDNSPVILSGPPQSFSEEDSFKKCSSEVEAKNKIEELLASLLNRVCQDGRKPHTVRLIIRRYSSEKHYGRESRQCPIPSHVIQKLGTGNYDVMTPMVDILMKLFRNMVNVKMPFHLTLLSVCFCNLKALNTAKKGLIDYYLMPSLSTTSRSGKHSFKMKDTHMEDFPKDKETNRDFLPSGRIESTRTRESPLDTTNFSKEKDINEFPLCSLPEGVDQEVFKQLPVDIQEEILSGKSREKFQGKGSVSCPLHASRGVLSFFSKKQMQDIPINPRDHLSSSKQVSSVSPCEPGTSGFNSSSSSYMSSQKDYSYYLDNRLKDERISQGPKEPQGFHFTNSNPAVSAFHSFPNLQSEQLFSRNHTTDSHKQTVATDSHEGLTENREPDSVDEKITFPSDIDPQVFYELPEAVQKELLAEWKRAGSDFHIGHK
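Fluorescent replication assay read twice, at 0 min and 10 min after adding 50 nM (final) substrate. Enzyme (10 nM) and compounds were first incubated 15 min at room temperature; enzyme-free buffer wells were negative controls.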
Active calls of the source: *; ? = inconclusive; . = no result shown; ! = not confirmed by another sample; [ ] = another dose, or the depositor's remark. Only some compounds are listed: those with a hit (about 2.3% of all), similar ones and a draw of the others. The call rests on the fitted dose curve; in most records, active means well fitted curve in the direction sought with a large enough effect; inconclusive means small, poorly fitted or top-dose-only effect, or another doubt; inactive means no such curve, though single readings can be large; an effect the other way counts as inactive or inconclusive. Potency means the concentration at half of the fitted maximal effect.

SMILES	WRN helicase inh	POLK inh	POLH inh	Pol beta inh	POLI inh
c1ccc([Se]c2c(-c3ccccc3)[se]c3ccccc23)cc1	.	-13%[60.1 µM]	.	.	.
CN1CCC2(CC1)C(C#N)=C(N)NC(S)=C2C#N	56µM*!	-22%	-16%	?	-12%
O=c1[nH]c(=S)[nH]c(O)c1/C=C1/C=c2ccccc2=N1	-25%	-29%	?	-13%	28µM*
CCOC(=O)c1c(-n2c(C)cc(/C=C3/C(=O)NC(=O)N(CC)C3=O)c2C)sc2c1CCCC2	-2%	-21%	?	.	?
CC(C)n1c(O)c(C2c3cc(Cl)ccc3Oc3[nH]c(=O)n(C(C)C)c(=O)c32)c(=O)[nH]c1=O (stereo unspecified)	35µM*	-7%	?	8%	16µM*
Cc1cc(=O)n(-c2ccccc2Cl)[nH]1	-8%[11.6 µM]	0%	-5%	10%	2.8µM*
COc1ccc(NC(=O)CCn2cnc3onc(-c4ccc(F)cc4)c3c2=O)cc1OC	.	-4%	-12%	-3%	?
COc1cccc(-n2c(/C=C/c3ccc(O)c(O)c3)nc3ccccc3c2=O)c1	-31%	-43%	28µM*	8.9µM*	22µM*
Cc1cc(C)cc(N2C(=O)NC(=O)/C(=C\c3cccn3-c3ccccc3)C2=O)c1	?	-17%	-5%	-3%	?
CC(C)=CCCC1(C)C=Cc2c(O)c3c(c(CC=C(C)C)c2O1)OC12C(=CC4CC1C(C)(C)OC2(C/C=C(/C)C(=O)O)C4=O)C3=O (stereo unspecified)	.	22µM*	.	.	.
COCCN1C(=O)NC(=O)/C(=C\c2ccc(F)cc2)C1=O	8%	4%	-16%	?	0%
Cc1cccc(N(C)S(=O)(=O)c2cc(-c3cnc(C4CC4)o3)ccc2C)c1	.	2%[60.1 µM]	.	-19%	?
O=C(Nc1ccccc1)c1c(O)[nH]c(=S)[nH]c1=O	-13%	13%	4%	.	-2%
CC(CCC(=O)O)C1CCC2C3CC[C@H]4CC(O)CC[C@@]4(C)C3CC[C@@]12C (stereo partly specified)	.	-10%[60.1 µM]	.	.	.
O=C1NC(=O)N(c2ccc3c(c2)OCO3)C(=O)/C1=C\c1ccc(-c2ccccc2C(=O)O)o1	56µM*	79µM*	10µM*	10µM*	20µM*
Oc1ccc(/C=N/NP(=S)(c2ccccc2)c2ccccc2)c(O)c1O	?	-40%	?	14µM*	?
ClCCN(CCCl)c1ccc(/C=C/c2ccnc3ccccc23)cc1	.	-16%	.	.	-12%
CC(N)[C@@H](O)c1ccccc1 (stereo partly specified)	.	-6%[60.1 µM]	.	.	.
O=C(O)c1[nH]n(-c2ccc(S(=O)(=O)O)cc2)c(=O)c1N=Nc1ccc(S(=O)(=O)O)cc1	.	-30%	.	.	?
O=C(NCc1ccccc1)c1cccc(Nc2nc3ccccc3n3nnnc23)c1	.	-3%	-9%	-11%	?
C/C=C(\C)C(=O)N[C@@H](c1ccccc1)[C@@H](O)C(=O)O[C@H]1C[C@@]2(O)[C@@H](OC(=O)c3ccccc3)C3[C@](C)(C(=O)[C@H](OC(C)=O)C(=C1C)C2(C)C)[C@@H](O)C[C@H]1OC[C@@]31OC(C)=O (stereo partly specified)	2%	0%	-17%	2%	17%
CCOC(=O)c1c(-n2c(C)cc(C=C3C(=O)NC(=S)NC3=O)c2C)sc2c1CCCC2	56µM*	?	28µM*	22µM*	?
O=C(O)c1ccccc1-c1c2cc(Br)c(=O)cc-2oc2[c]([Hg])c(O)c(Br)cc12	.	16µM*	.	.	.
CCn1cc(C=C2C(=O)NC(=O)NC2=O)c2ccccc21	-27%	-17%	7%	?	20µM*
OC[C@@H](O)[C@H]1O[C@@H]2OC(C(Cl)(Cl)Cl)O[C@H]2[C@H]1O (stereo partly specified)	.	-5%[19.4 µM]	.	.	.
SMILES	WRN helicase inh	POLK inh	POLH inh	Pol beta inh	POLI inh
CC(N)C(=O)NCC(=O)NC1CSSCC(C(=O)O)NC(=O)C(CO)NC(=O)C(C(C)O)NC(=O)C(Cc2ccccc2)NC(=O)C(C(C)O)NC(=O)C(CCCCN)NC(=O)C(Cc2c[nH]c3ccccc23)NC(=O)C(Cc2ccccc2)NC(=O)C(Cc2ccccc2)NC(=O)C(CC(N)=O)NC(=O)C(CCCCN)NC1=O (stereo unspecified)	.	1%[19.4 µM]	.	.	.
COc1c2c(cc3c1OCO3)CCN(C)C2	1%	-4%	-8%	.	-10%
COc1ccc(C=C2C(=O)NC(=S)NC2=O)cc1OC	45µM*	-5%	-7%	.	?
O=c1[nH]c(=O)n(-c2cccc(F)c2)c(O)c1/C=C1\C=Nc2ccccc21	-18%	-10%	-25%	2%	14µM*
CC[C@@H]1/C=C/C=C/C[C@H](C)[C@@H](O)[C@](C)(O)C(=O)[C@H](C)[C@@H](O)[C@H](C)C(=O)[C@H](C)[C@@H](O)[C@H](C)/C=C/C(=O)O[C@H]2[C@@H](C)[C@@H](CC1)O[C@@]1(CC[C@@H](C)[C@@H](C[C@H](C)O)O1)[C@@H]2C	.	-13%[19.4 µM]	.	.	.
COc1ccc(/C=C/C=C2C(=O)NC(=S)NC2=O)cc1	45µM*	-28%	25µM*	.	?
c1ccc(CCN2CCCCC2)cc1	.	4%	.	.	21%
Cc1ccc(/C=C2\C(=O)NC(=S)N(c3ccc(F)cc3)C2=O)s1	50µM*	-20%	?	?	?
CCOc1cc(C=C2C(=O)NC(=S)NC2=O)ccc1O	50µM*	-14%	-14%	.	?
Cc1cccc2c1=NC(=O)/C(=C/c1c(O)[nH]c(=O)[nH]c1=O)C=2	50µM*	2%	-13%	0%	-7%
C=CCN1C(=O)/C(=C/c2ccc(N3CCOCC3)o2)C(=O)NC1=S	-12%	-18%	-17%	?	?
CC(=O)O[C@H]1C(=O)[C@@]2(C)C([C@H](OC(=O)c3ccccc3)[C@]3(O)C[C@H](OC(=O)[C@H](O)[C@@H](NC(=O)c4ccccc4)c4ccccc4)C(C)=C1C3(C)C)[C@]1(OC(C)=O)CO[C@@H]1C[C@@H]2OC(=O)[C@H](C)NC(=O)c1ccc(-c2c3ccc(=O)cc-3oc3cc(O)ccc23)c(C(=O)O)c1 (stereo partly specified)	.	4.7µM*	.	.	.
CNc1ccc2oc(C[C@H]3O[C@]4(CC[C@H]3C)O[C@H]([C@H](C)C(=O)c3ccc[nH]3)[C@H](C)C[C@H]4C)nc2c1C(=O)O	.	-14%[19.4 µM]	.	.	.
NCC(=O)c1ccc(Cl)c(Cl)c1	.	4%	.	.	36%
CC(C)C[C@H](NC(=O)[C@H](CC(C)C)NC(=O)[C@H](Cc1ccccc1)NC(=O)[C@@H](N)Cc1ccc(O)cc1)C(=O)N[C@@H](CCCN=C(N)N)C(=O)N[C@@H](CC(N)=O)C(=O)N1CCC[C@H]1C(=O)O	.	12%[60.1 µM]	.	.	.
COc1ccccc1-c1nc2c(c(SCc3cccc(Cl)c3)n1)Cc1c(CO)cnc(C)c1O2	.	-5%	-19%	2%	40%
O=c1c2ccccc2nc(/C=C/c2ccc(O)cc2)n1-c1ccc(O)cc1	-9%	6%	?	?	-12%
C[C@@H]1CO1	.	17%[60.1 µM]	.	.	.
O=C(CN1CCCC2CCCCC21)c1ccc(I)cc1 (stereo unspecified)	.	-8%	.	.	9%
O=C1/C(=C\c2ccccc2)C[C@@]2(O)[C@H]3Cc4ccc(O)c5c4[C@@]2(CCN3CC2CC2)[C@@H]1O5	.	-19%[19.4 µM]	.	.	.
C[C@H]1CO1	.	12%[60.1 µM]	.	.	.
CCC(CO)NC(=O)[C@@H]1C=C2c3cccc4[nH]cc(c34)C[C@H]2N(C)C1 (stereo partly specified)	.	.	?	-8%[57.1 µM]	32µM*

Assay outcomes as filed in PubChem BioAssay.
